# Bioassay records deposited in PubChem by National Center for Advancing Translational Sciences (NCATS).
# Shiga toxin inh: inhibitors of Shiga toxin in Vero cells; Vero cells, Shiga toxin protein synthesis inhibition reporter; inhibition, % at 38.7 µM; 290,000 compounds, 9.2% hits; AID 2315; in the data active = inhibition mostly above about 28%, no sharp cut-off; inactive = mostly below about 43%; note: 0% is about no effect
# LmPK inhibitor: blocks Leishmania mexicana pyruvate kinase activity | Q27686 | purified LmPK, Kinase-Glo ATP luminescence, 1 h | Potency, µM (highest dose often 57.5 µM), inactives show at the highest dose activity change, negative = inhibition, actives largely listed as inhibitors | 290,000 compounds, 0.37% hits | AID 1721; note: potency is the fitted concentration of half-maximal effect; % is set by controls: 0 for no effect and ±100 for the full control effect
# Target sequence (Q27686 whole entry, looked up): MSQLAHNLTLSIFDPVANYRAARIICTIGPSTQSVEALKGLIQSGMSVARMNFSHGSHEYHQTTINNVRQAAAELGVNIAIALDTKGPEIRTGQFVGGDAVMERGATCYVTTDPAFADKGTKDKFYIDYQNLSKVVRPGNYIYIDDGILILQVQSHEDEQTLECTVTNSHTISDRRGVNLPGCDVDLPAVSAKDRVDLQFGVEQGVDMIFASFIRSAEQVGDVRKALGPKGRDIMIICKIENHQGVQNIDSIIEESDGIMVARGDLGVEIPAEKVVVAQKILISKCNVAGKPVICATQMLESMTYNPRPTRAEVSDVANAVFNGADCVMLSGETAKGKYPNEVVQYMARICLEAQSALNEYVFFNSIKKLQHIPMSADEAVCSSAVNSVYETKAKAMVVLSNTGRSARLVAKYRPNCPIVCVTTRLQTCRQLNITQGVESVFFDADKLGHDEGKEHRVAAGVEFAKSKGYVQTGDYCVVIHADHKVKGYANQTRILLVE
#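 Purified LmPK (0.1 nM) converted ADP (0.1 mM) to ATP with PEP (0.5 mM) in imidazole buffer pH 7.2 with KCl and MgCl2, 1 h at room temperature. ATP was read by Kinase-Glo luminescence; data normalized to uninhibited and no-enzyme controls.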
# Cycloheximide cs: counter-screen for Shiga toxin inhibitors: cycloheximide protein synthesis inhibition | cell reporter, cycloheximide protein synthesis inhibition counterscreen | max response, % | AID 2314 | 300,000 compounds, 12% hits; in the data active = max response mostly above about 13%, no sharp cut-off; inactive = mostly below about 14%; note: read at 38.3 µM for the half of the compounds with a filed dose; 0% is about no effect
# TbPYK inhibitor: blocks Trypanosoma brucei pyruvate kinase; Q57TT1; TbPYK enzyme, Kinase-Glo Plus ATP luminescence, 45 min; Potency, µM (series often up to 76.8 µM), for the others: at the highest dose activity, negative = inhibition, hits mostly inhibitors; 410,000 compounds, 0.12% hits; AID 624173; note: potency is the fitted concentration of half-maximal effect; % is set by controls: 0 for no effect and ±100 for the full control effect; nearly all actives have a fitted effect of over 50% in size
#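 T. brucei PYK with substrate was exposed to pin-transferred compounds across a concentration series, then started with 130 uM ADP (final). After 45 min at room temperature, Kinase-Glo Plus luminescence was read, normalized and curve-fitted.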
# RE007 growth inh: less growth of the S. pombe RE007 Vpr strain | 360,000 compounds, 0.21% hits | S. pombe RE007 Vpr strain, BacTiter-Glo ATP luminescence, 24 h | Potency, µM (doses to about 92.2 µM), for inactives: at the top dose activity change, negative = less growth, usual class: inhibitors; active = well fitted falling curve with a large enough effect; inconclusive = small, poorly fitted or top-dose-only effect; inactive = no such curve, though single readings can be large or run the other way; note: potency is the fitted concentration of half-maximal effect; % is set by controls: 0 for no effect and ±100 for the full control effect; nearly all actives have a fitted effect of over 50% in size
#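 Fission yeast RE007 carrying one integrated HIV-1 vpr copy, seeded at OD 0.01 in PMG+AL medium with 23 nL pinned compound. Grown 24 h at 30 degrees; viability read by BacTiter-Glo luminescence after 5 min.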
# Giardia FBPA inh: blocks Giardia fructose-bisphosphate aldolase activity; purified Giardia FBPA; Potency, µM (titrated, usually from 59.6 µM), without a hit: at the top dose activity, negative = inhibition, usual class: inhibitors; 290,000 compounds, 0.71% hits; AID 2451; note: potency is the fitted concentration of half-maximal effect; % is set by controls: 0 for no effect and ±100 for the full control effect; nearly all actives have a fitted effect of over 55% in size
#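 40 nM FBPA preincubated 10 min at RT with compound (up to 57.5 uM final), then substrate plus GAPDH/TPI/NAD/arsenate coupling and diaphorase/resazurin added. Fluorescence read after 20 min at RT, 525/598 nm.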
# Numbers without * were called inactive; ? = inconclusive; · = not tested or not shown; [ ] = another dose, or the depositor's remark. Only a selection was taken, and hits are over-represented in it overall. Unless noted, calls come from the whole dose curve; as a rule, active = well fitted curve in the direction sought with a large enough effect; inconclusive = small, poorly fitted or top-dose-only effect, or another doubt; inactive = no such curve, though single readings can be large; an effect the other way counts as inactive or inconclusive.
SMILES,Shiga toxin inh,LmPK inhibitor,Cycloheximide cs,TbPYK inhibitor,RE007 growth inh,Giardia FBPA inh
COc1ccccc1-c1ccc(SCc2ccccc2F)nn1,66*,6%,29*,1%,-2%,-10%
CC1=NN(c2ccccc2)C(=O)C1C(=O)C(=O)Nc1ccc(F)cc1 (stereo unspecified),79*,-2%,30*,-5%,-13%,-14%
CCOC(=O)C1(Cc2ccc(OC)cc2)CCN(C(=O)CC2CCC(=O)N2)CC1 (stereo unspecified),12,3%,12,1%,-7%,2%
CC(C)(C)c1ccc(-c2noc(CNC(=O)c3ccco3)n2)cc1,37,0%,32*,-1%,-2%,-10%
COc1ccc2nc(NC(=O)CSc3nc(C)cc(=O)[nH]3)sc2c1,31,5%,27*,-19%,1%,-4%
CCc1nc(Nc2ccccc2)c2oc3ccccc3c2n1,4,2%,17,·,-3%[3.69 µM],-23%
CCn1c(-c2nn(C)cc2Cl)n[nH]c1=S,1,-4%,-3,?,-8%,-28%
COc1ccc(Cc2nc(-c3ccc(Br)cc3)no2)cc1,31*,-3%,29*,-5%,-12%,-1%
Cc1ccc(NCC(=O)N/N=C/c2cccc(Br)c2)cc1,19,4%,5,0%,-4%,-11%
c1ccc(Sc2ncnc3ccccc23)cc1,36,-5%,12*,2%,-22%,0%
CCCC(=O)Nc1ccc(NC(=O)Cc2ccccc2)cn1,-8,1%,-1,-1%,8%,0%
CN(Cc1ccnc2ccccc12)C(=O)C1CCC(=O)N(Cc2ccccc2F)C1 (stereo unspecified),-12,0%,-2,-10%,6%,·
O=C(NCc1ccccc1)NC1CCCCC1,42*,-9%,38*,0%,7%,1%
ClCc1nnc(-c2ccccc2)o1,17,-1%,11,4%,3%,-7%
Cc1[nH]n(-c2ccccc2)c(=S)c1C=Nc1cccc([N+](=O)[O-])c1,1,-27%,-2,3.2µM*,13%,?
COc1ccccc1C1Nc2c(sc3nc(C)cc(C)c23)C(=O)N1c1ccccc1 (stereo unspecified),·,·,·,-7%,·,·
Cc1ccc(NC(=O)n2ncc3c(C)cccc32)c(C)c1,34*,2%,38*,3%,12%,-6%
COc1ccc(NC(=O)CSc2nccn2Cc2ccc(F)cc2)cc1,10,-5%,2,-10%,-4%,·
Cc1cnc(C(=O)Nc2ccc(S(=O)(=O)N(C(C)C)C(C)C)cc2)cn1,·,8%,2,-10%,0%,-9%
c1ccc(Cc2nnc3sc(-c4ccc5c(c4)OCO5)nn23)cc1,·,·,·,-20%,-11%,·
COc1ccc(/C=C2\SC(=O)N(CCn3cnnn3)C2=O)cc1,83*,3%,37*,3%,15%,1%
COc1ccc2c(=O)c(C(=O)NCCc3ccc(OC)c(OC)c3)c[nH]c2c1,-9,6%,-1,-1%,10%,-10%
Nn1c(Cc2ccccc2)n[nH]c1=S,50,2%,18*,-24%,8%,-16%
COc1ccc(C2=CSC(/N=C/c3ccc(F)cc3)=NN2)cc1,-4,-4%,30*,0%,-13%,-3%
COc1cc(C(=O)N[C@@H](Cc2c[nH]c3ccccc23)C(=O)O)cc(OC)c1OC,67*,4%,35*,2%,-23%,-8%
SMILES,Shiga toxin inh,LmPK inhibitor,Cycloheximide cs,TbPYK inhibitor,RE007 growth inh,Giardia FBPA inh
CC1CCc2nc(NC(=O)c3ccco3)sc2C1 (stereo unspecified),-24,-30%,3,1%,?,-3%
O=C(Nc1ccc2c(c1)OCCO2)c1cncc(Br)c1,58,-28%,23*,-12%,10%,-5%
Cn1c(=NC(=O)CCl)sc2ccccc21,46,-5%,28*,2%,?,·
Cc1cccc2sc(N(CCCN(C)C)C(=O)c3ccc(S(=O)(=O)N4CCc5ccccc5C4)cc3)nc12,15,7%,18,7%,6%,-10%
C[C@H]1C[C@]2(O[C@@H]2C)C(=O)O[C@@H]2CCN(C)C/C=C(/COC(=O)[C@]1(C)O)C2=O,·,·,·,·,·,2%
N#C/C(=N\Nc1ccccc1F)C(=N)N1CCCCC1,114*,1%,51*,1%,-1%,-28%
COc1cc(CNC(=O)c2ccc3oc(C(C)C)nc3c2)cc(OC)c1,15,2%,14*,-2%,5%,-2%
Nc1ccc(Cl)cc1C(=O)c1ccccc1,-5,9%,8,-1%,16%,-11%
O=S(=O)(Nc1ccc(-c2nc3cccnc3s2)cc1)c1ccc(Cl)s1,16*,-4%,33*,7%,-6%,21%
O=C(c1ccc(Cl)c(S(=O)(=O)N2CCCCC2)c1)N1CCCC(C(F)(F)F)C1 (stereo unspecified),·,·,·,3%,-5%,·
Cc1ccc(C(=O)Nc2ncc3c(n2)CC(c2ccco2)CC3=O)cc1 (stereo unspecified),130,-2%,26*,-11%,5%,-10%
O=C(Nc1ccccc1C(=O)O)/C(=C/c1ccc(Cl)cc1Cl)NC(=O)c1ccco1,22,2%,1,-5%,1%,·
CCOc1ccc(CN2CCN(Cc3nc4c(s3)CCCC4)CC2CCO)cc1 (stereo unspecified),11,-2%,-4,2%,7%,1%
Cc1cccc(N2CC(C(=O)Nc3ccc4c(c3)OCCO4)CC2=O)c1C (stereo unspecified),71*,-1%,11,-5%,12%,1%
Cc1ccc(NCC(=O)N/N=C\c2cccc(O)c2)cc1,29,2%,18*,-2%,-2%,0%
COCCc1nn2c(=O)cc(COC(=O)C(c3ccccc3)c3ccccc3)nc2s1,·,·,·,0%,·,·
CCOc1ccc(C2C(C(=O)c3ccco3)=C(O)C(=O)N2CCN2CCOCC2)cc1 (stereo unspecified),54*,-11%,26*,-7%,2%,?
O=C(NC1CCCCCC1)C(=S)NCc1ccccc1,62*,4%,39*,-23%,-16%,-26%
COc1cccc(CNC(=O)c2ccc3nc(-c4ccc(F)cc4)c(-c4ccc(F)cc4)nc3c2)c1,·,·,·,4%,·,·
CC(O)CNc1ccc(-c2n[nH]c(=O)c3ccccc23)cc1[N+](=O)[O-] (stereo unspecified),-17,10%,22*,4%,9%,12%
Cc1ccccc1C(=O)Nc1cccc(OCc2cc(=O)n3cccc(C)c3n2)c1,·,·,·,-12%,·,·
O=C(CSc1ccccc1C(=O)O)c1ccc(Cl)cc1,65*,11%,30*,-9%,6%,3%
CCOc1ccccc1NS(=O)(=O)c1cnc(N)nc1,·,·,·,4%,·,·
CCc1ccc(S(=O)(=O)N2CCN(C(=O)c3cccnc3)CC2)cc1,·,7%,-3,-4%,2%,0%
Cc1ccc(OCCCOc2cccc3cccnc23)cc1C,24,0%,17*,-2%,?,-4%
